Test [1] is described as follows: A549 cell viability effects, profiling panel, calcein-AM fluorescence, 48 h, basal (AID 1162). The settings on record: higher = more signal.
The nature of test [2]: adipocyte viability effects, profiling panel, cell-based, 3T3-L1 adipocytes, calcein-AM fluorescence, 48 h, basal (AID 1163). The following applies: 3T3-L1 adipocytes viability, higher = more signal.
The nature of test [3]: HepG2 cell viability effects, profiling panel, calcein-AM fluorescence, 48 h, basal (AID 1164). The following applies: higher = more signal.
Test [4] in a line: MM1S cell viability effects, profiling panel, calcein-AM fluorescence, 48 h, basal (AID 1165).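 Further: viability of MM1S multiple myeloma cells under basal unstimulated conditions.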 The following applies: higher = more signal.
The nature of test [5]: basal RPMI8226 viability, no added stimulus, profiling panel, cell-based, calcein-AM fluorescence, 48 h, PK04 Diversity Set (AID 1166).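 Further: cells grown under basal conditions without added stimulus.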 The following applies: RPMI8226 myeloma viability, higher = more signal.
The nature of test [6]: basal HepG2 mitochondrial membrane potential changes, profiling panel, cell-based, JC-1 fluorescence, 24 h, 100 nL compound (AID 1167). The settings on record: higher = more signal.
Test [7] is described as follows: basal 3T3-L1 adipocyte mitochondrial potential changes, profiling panel, cell-based, JC-1 fluorescence, 3T3-L1 adipocytes, 24 h, 100 nL compound (AID 1168). The settings on record: JC-1 mitochondrial fluorescence, higher = more signal, called active from +8 up or from −8 down.
Test [8] in a line: basal RPMI8226 mitochondrial membrane potential changes, profiling panel, cell-based, JC-1 fluorescence, 24 h, 100 nL compound (AID 1169). The following applies: RPMI8226 myeloma, JC-1 mitochondrial potential fluorescence, higher = more signal.
A short description of test [9]: basal MM1S mitochondrial membrane potential changes, profiling panel, cell-based, JC-1 fluorescence, 24 h, 100 nL compound (AID 1170). The settings on record: higher = more signal.
The nature of test [10]: A549 lung cancer cell viability effects, profiling panel, resazurin fluorescence, 24 h, PK04 Diversity Set (AID 1171). The settings on record: higher = more signal, called active from +8 up or from −8 down.

Calls of active or inactive are those of the source.
Further: test concentration not given here.

Turning to `NC(=O)NCC#Cc1ccc2c(c1)[C@]1(C(=O)N2)[C@H](c2ccc(O)cc2)N2[C@H](c3ccccc3)[C@H](c3ccccc3)OC(=O)[C@H]2[C@@H]1C(N)=O`, the z-score in test [1] is 0.233; in test [2], -1.07; in test [3] it was 0.705; in [4], 0.669; in test [5], 1.23; in test [6], -0.538. The z-score in [7] was -0.06 (inactive); in test [8], -0.371; in [9] it was -0.691; in test [10], -1.08 (inactive).

`COC(=O)c1c(CC[C@@H](CO)NC(=O)N[C@@H](C)Cn2cc(C3(O)CCCC3)nn2)oc(C(C)=O)c1C(=O)OC`: the z-score in test [1] is 0.329; in test [2], 1.45; in test [3], -0.299; in [4] it was -2.1; in [5], -0.371; in [6], -0.428. The z-score in test [7] was 1.04 (inactive); in test [8] it was -0.357; in test [9], 0.932; in [10] it was -0.514 (inactive).

Take `C[N+](C)(C)CCCCCCNC(=O)[C@@H]1C[C@@H]2C(=O)NCC(=O)N2[C@@H]1c1cccc(OCCO)c1`: the z-score in test [1] was -0.308; in [2], 0.867; in test [3], -1.2; in test [4], -2.7; in test [5], 0.422; in test [6] it was -0.844. Besides, the z-score in test [7] is -0.0181 (inactive); in [8], -0.0934; in [9], -1.39; in test [10], 1.46 (inactive).

With `COC(=O)[C@@]1(Cc2ccccc2)[C@H]2c3cc(C(=O)N4CCCC4)n(CCO)c3C[C@H]2CN1C(=O)c1ccccc1`, the z-score in test [1] was -0.258; in test [2], 0.577; in test [3], 0.345; in test [4] it was -0.867; in test [5] it was 0.688; in [6], 0.844. For the same molecule, the z-score is 0.671 (inactive) in test [7], 0.0245 in test [8], -0.77 in [9] and -0.103 (inactive) in test [10].

Turning to `C=CCN1C(=O)[C@@]2(O[C@@H](CCO)[C@H]([Si](C)(C)c3ccc(OC)cc3)[C@H]2C)c2cc(NC(=O)[C@H](C)O)ccc21`, the z-score is 0.174 in test [1]; 0.178 in test [2]; -2.92 in test [3]; -2.69 in test [4]; -4.41 in test [5]; 1.89 in test [6]. For the same molecule, the z-score was 0.18 (inactive) in [7], -0.872 in test [8], -1.09 in [9] and -2.25 (inactive) in test [10].

`COCCCNC(=O)[C@@H]1c2ccccc2C(=O)N(c2ccc(C)cn2)[C@H]1c1ccc(CO)cc1`: the z-score in test [1] is 0.212; in [2], 1.23; in [3], -0.357; in test [4], -1.04; in [5], -0.57; in test [6] it was -0.569. The z-score is -0.916 (inactive) in [7], 0.83 in [8], 0.484 in test [9] and -0.708 (inactive) in test [10].

`C[N+](C)(C)CCCCNC(=O)[C@H]1C[C@H]2C(=O)NCC(=O)N2[C@H]1c1ccc(O)cc1`: the z-score in test [1] is -0.143; in test [2] it was -0.811; in test [3] it was 0.658; in [4] it was 0.519; in test [5], 0.124; in test [6], 0.227. Besides, the z-score in test [7] was -0.12 (inactive); in test [8], -0.797; in [9] it was -0.988; in test [10], -1.02 (inactive).
